Screening results: PubChem, several laboratories
Only some compounds are listed: those with a hit (about 1.6% of all), similar ones and a draw of the others.
ATG4B inhibitor: ATG4B protease inhibitors, primary screen, biochemical, fluorescence, uHTS | Cysteine protease ATG4B (Homo sapiens), Q9Y4P1 | ATG4B cleavage of LC3-PLA2, NBD-HPC fluorescence, 1 h | inhibition, % at 8.33 µM | 0.51% of 340,000 active | AID 504462, 2011
PKA-R2B activ: activators of PKA-R2B holoenzyme, primary screen, biochemical, fluorescence polarization, Cy5-IP20, human. PKA-R2B holoenzyme dissociation; R2B truncated from residue 108, S112A mutant; 0% DMSO only, 100% 113 µM cGMP. 0.079% of 340,000 active. cAMP-dependent protein kinase catalytic subunit beta (Homo sapiens) + cAMP-dependent …. activation, % at 11.4 µM. AID 504700, 2011;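 active means activation above a cutoff set at the mean over all compounds plus 3 SD, cut at about 18% in these data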;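 further: higher means more holoenzyme dissociation and a rise in polarization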
Target sequence (P31323 whole entry, looked up, other chains not shown, the tested form may be a part): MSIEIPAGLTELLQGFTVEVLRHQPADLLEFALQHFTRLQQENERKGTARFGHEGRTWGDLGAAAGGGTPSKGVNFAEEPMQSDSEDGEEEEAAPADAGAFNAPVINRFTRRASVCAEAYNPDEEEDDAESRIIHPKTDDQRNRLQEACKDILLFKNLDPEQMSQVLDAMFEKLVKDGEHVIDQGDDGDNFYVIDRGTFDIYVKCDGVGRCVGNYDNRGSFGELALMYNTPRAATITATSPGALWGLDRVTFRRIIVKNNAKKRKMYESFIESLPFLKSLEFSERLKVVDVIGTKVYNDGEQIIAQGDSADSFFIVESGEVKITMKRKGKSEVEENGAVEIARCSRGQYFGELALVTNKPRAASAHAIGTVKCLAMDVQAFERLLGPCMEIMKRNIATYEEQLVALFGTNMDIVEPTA
NRP1-CendR mod: modulators of CendR peptide binding to NRP-1, primary screen, biochemical, fluorescence polarization, uHTS; FAM-RPARPAR peptide binding to NRP-1; 0.85% of 360,000 active; inhibition, % at 25 µM; Neuropilin-1 (Homo sapiens), O14786;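 active means inhibition or corrected inhibition above about 18%, plus a signal ratio from 0.5 to 1.5, limit read from the data, passing the limit was not always enough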
PKA-R1A activ: activators of PKA-R1A holoenzyme, primary screen, biochemical, fluorescence polarization, Cy5-IP20, bovine R1A, mouse PKAc | cAMP-dependent protein kinase type I-alpha regulatory subunit (Bos taurus) + … | PKA-R1A dissociation; scaled: DMSO 0%, 113 µM cGMP 100% | activation, % at 11.4 µM | 0.083% of 340,000 active | AID 504707, 2011;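 active means percent activation above the mean of all tested compounds plus 3 SD, cut at about 19% in these data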;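 further: higher means more PKAc released from R1A so a rise in polarization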
VLA-4 inh: inhibition in human VLA-4 binding assay, primary screen, VLA-4 allosteric modulator project, MLPCN library, flow cytometry, VLA-4 expressing cells; Integrin alpha-4 (Homo sapiens), P13612; ligand binding flow cytometry; inhibition, % (about 7 µM as worked out from the volumes in the protocol); 0.2% of 330,000 active; in the data active means inhibition above about 50%
VLA-4 mod pick: retest of VLA-4 allosteric modulators, confirmation, cell-based, cherry-picked plates, U937, HUTS-21 LIBS antibody; shares compounds with VLA-4 inh; U937 cells, HUTS-21 LIBS mAb binding, flow cytometry; LDV ligand present at threefold Kd; inhibition, % at 6.7 µM; 2% of 1,300 active
Each line names hits and unclear results; the compound was inactive in the other large screens (follow-up assays come after a bar, where shown); ! = not confirmed by another sample. Unless noted, no stated cut-off is given here; in the data, active means inhibition above about 40%; inactive means the rest.

Nc1cc(=O)n(Cc2ccccc2)c(=O)n1-c1ccc(Cl)cc1	NRP1-CendR mod 35.7
Cn1nnnc1SCC(=O)N1CCN(S(=O)(=O)c2ccccc2)CC1	VLA-4 inh 50.6 | VLA-4 mod pick inactive
CNc1nc(OCCNC(=O)Nc2ccccc2)nc(N2CCOCC2)n1	VLA-4 inh 58.8 | VLA-4 mod pick inactive
COc1cc(/C=C/c2noc(-c3ccccc3O)n2)cc(OC)c1OC	none | VLA-4 mod pick inactive
CC(=O)NC1C(OC(=O)/C=C/c2ccccc2)OC(COC(C)=O)C(OC(C)=O)C1OC(C)=O (stereo not drawn)	none
C(=C\c1ccccc1)/CN1CCN(C(c2cccs2)c2nnnn2-c2ccc3c(c2)OCCO3)CC1 (stereo not drawn)	none (no result: ATG4B inhibitor, PKA-R2B activ, PKA-R1A activ, VLA-4 inh)
Cc1ccc(NS(=O)(=O)c2ccc(NS(=O)(=O)c3cccs3)cc2)cc1	none
NC(=O)OCC(O)COc1ccc(Cl)cc1 (stereo not drawn)	VLA-4 inh 56.8 | VLA-4 mod pick inactive
O=C(N/C(=C\c1ccc(-c2ccccc2)o1)C(=O)N1CCOCC1)c1ccccc1	none (no result: VLA-4 inh)
CC(C)Oc1ccc(Cn2c(=O)sc3ccccc32)cc1	none
CCO[C@@H]1OC(C(=O)Nc2ccccc2)=C[C@H](C)[C@H]1CCCO	none | VLA-4 mod pick inactive
CC(=O)Nc1ccc(NC(=O)CN(c2cc(Cl)ccc2Cl)S(C)(=O)=O)cc1	VLA-4 inh 59.9 | VLA-4 mod pick inactive
CN1OC[C@@H]2CN(C(=O)Nc3ccccc3)[C@H](c3ccc(N4CCCCC4)cc3)C[C@@H]21	none (no result: ATG4B inhibitor, PKA-R2B activ, PKA-R1A activ, VLA-4 inh)
Cc1cc(C)nc(Sc2ccc([N+](=O)[O-])cc2[N+](=O)[O-])n1	none
CNC(=O)c1nn(-c2ccc(Cl)cc2)ccc1=O	none
COc1cccc(CNc2nc3cc(-c4cscc4C)sc3c(=O)n2C)c1	none (no result: ATG4B inhibitor, PKA-R2B activ, PKA-R1A activ, VLA-4 inh)
COc1ccc(C(=O)OCC(=O)Nc2cc(C)c(C)cc2[N+](=O)[O-])cc1	VLA-4 inh 53.8 | VLA-4 mod pick inactive
CCOc1ccc(N(CC(=O)Nc2ccc(OC)cc2)S(=O)(=O)c2c(C)[nH]c(=O)[nH]c2=O)cc1	VLA-4 inh 57.3 | VLA-4 mod pick inactive
CC(C)(C)S(=O)N1Cc2cc(C(=O)N3CCc4ccccc4C3)nc(-c3cccc(-c4cccnc4)c3)c2[C@@H]1CCO (stereo partly drawn)	none (no result: ATG4B inhibitor, PKA-R2B activ, PKA-R1A activ, VLA-4 inh)
CCOC(=O)c1[nH]c2ccc(C)cc2c1NC(=O)CN1CCCCC1	none
CC(C)(C)c1ccc(CSc2nnc(-c3ccccn3)n2Cc2ccco2)cc1	none
O=C(CNC(=O)c1ccc(-c2ccccc2)cc1)OCc1c(Cl)cccc1Cl	VLA-4 inh 52.5 | VLA-4 mod pick inactive
S=C(Nc1ccccc1)Nc1ccc(Cl)cc1Cl	none
Cc1ccc(O)c([C@H](CCN(C(C)C)C(C)C)c2ccccc2)c1	VLA-4 inh 53.3! | VLA-4 mod pick inactive
Cc1ccc(F)cc1C(=O)N1CCCCC1c1cc(C(=O)NCc2ccccc2)no1 (stereo not drawn)	NRP1-CendR mod 22 (no result: ATG4B inhibitor, PKA-R2B activ, PKA-R1A activ, VLA-4 inh)
COc1cc2c(cc1OC)C(C)N(CCN1C(=O)c3ccccc3C1=O)CC2 (stereo not drawn)	none | VLA-4 mod pick inactive
Cc1ccc(S(=O)(=O)Nc2ccc(N(C)C)cc2)cc1	none | VLA-4 mod pick inactive
COc1cccc(CN2CCC2(C)C(=O)Nc2cnc3ccccc3c2)c1F (stereo not drawn)	none (no result: ATG4B inhibitor, PKA-R2B activ, PKA-R1A activ, VLA-4 inh)
O=C(C[C@@H]1CC[C@@H]2[C@H](COC[C@H](O)CN2S(=O)(=O)c2ccccc2)O1)Nc1ccccc1	none (no result: ATG4B inhibitor, PKA-R2B activ, PKA-R1A activ, VLA-4 inh)
FC(F)(F)c1cccc(NC(=S)Nc2ccc(Cl)cc2Cl)c1	VLA-4 inh 90.3 | VLA-4 mod pick inactive
O=S(Cc1ccc(Cl)cc1)CC(O)COc1ccc(Cl)cc1 (stereo not drawn)	none
CN1CCN(C(=O)c2cc3nc(-c4ccc(Cl)cc4)cc(C(F)(F)F)n3n2)CC1	none
CN1C[C@@H]2[C@@H]3C(=O)N(C)C(=O)[C@@H]3[C@](C)(C1=O)N2C(=O)c1ccc(Br)cc1	none (no result: VLA-4 inh)
NC1=C(Br)C(=O)c2ncccc2C1=O	NRP1-CendR mod 28 (no result: VLA-4 inh)
O=C(c1ccc(OCc2cn3ccccc3n2)cc1)N1CCN(S(=O)(=O)c2ccccc2F)CC1	none (no result: VLA-4 inh)
O=C(c1ccc(O)cc1)c1ccc(C(=O)c2ccc(O)cc2)cc1	none
